PubChem BioAssay AID504843 (Broad Institute, 2011)
Among all 1,200 compounds or so, about 360 (30%) were called active. The rule behind the calls is not given here. Not all results are given here. Results with a measured potency or affinity are listed apart.

Assay: antibacterial activity by ATP level – BacTiter-Glo luminescence, cherry-picked samples, counter-screen, dose response (AID 504843);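 note: growth measured after 8 h incubation at 30 °C; 0% = median of sample compound wells and -100% = antibiotic control wells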
Details: bacterial growth; series mostly up to 15 µM; activity change, negative = inhibition: at the top concentration

| Compound | activity change, negative = inhibition |
| --- | --- |
| O=C(CCC(=O)Nc1ccccc1)N/N=C/c1ccncc1 | -9.65% (inactive) |
| CC(=O)Nc1ccc(NC(=O)CSc2ccccn2)cc1 | -6.37% (inactive) |
| C/C=C(/C)C(=O)Nc1cccc(C2=NOC3(C2)C[C@H](C(N)=O)N(C(=O)c2ccc(Cl)cc2)C3)c1 (some centres undefined) | 14.6% (inactive) |
| Cc1nc2ccc(NC(=O)C3CCN(S(=O)(=O)c4cccs4)CC3)cc2s1 | 16.2% (inactive) |
| Cc1ccc(S(=O)(=O)N2CCC(C(=O)Nc3nnc(C)s3)CC2)cc1 | 11.9% (inactive) |
| Cc1noc(C)c1COc1ccccc1C(=O)NC1CCC(C)CC1 (centres undefined) | 14.2% (inactive) |
| N#Cc1cccc(C(=O)OCC(=O)NCc2ccco2)c1 | 21.7% (inactive) |
| CS(=O)(=O)N(CC(=O)NC1CCCC1)c1cccc(F)c1 | 19.6% (inactive) |
| Cc1cccc(N(CC(=O)NC(C)(C)C)C(=O)CCC(=O)Nc2nccs2)c1 | 16.4% (inactive) |
| O=c1cc(O)nc[nH]1 | -4.28% (inactive) |
| CCOc1cc(C(=O)N2CCCN(C)CC2)cc(OCC)c1OCC | 13.9% (inactive) |
| O=C(Cn1cc2c(n1)CCCCC2)N1CCc2ccccc2C1 | -1.73% (inactive) |
| COc1ccc(CN(C(=O)/C=C/c2ccccc2Cl)C2CCS(=O)(=O)C2)cc1 (centres undefined) | -0.177% (inactive) |
| Cn1c(-c2ccccc2)cnc1SCc1nc2ccccc2c(=O)[nH]1 | -13.3% (inactive) |
| CCOC(=O)c1c(NC(=O)CSc2n[nH]c(CNc3ccccc3)n2)sc(C)c1C | -30.9% (inactive) |
| Cc1nn2c(COc3ccc(NC(=O)c4ccccc4Cl)cc3)nnc2c2ccccc12 | 14.4% (inactive) |
| COc1ccc(NC(=O)c2ccc(Oc3ncccn3)cc2)cc1 | 8.41% (inactive) |
| COc1ccc(NC(=O)Cn2ncc(Cl)c(Cl)c2=O)cc1S(=O)(=O)N1CCOCC1 | -0.163% (inactive) |
| CCn1ccnc1CN(C)C(=O)c1cc(COc2ccc(Cl)cc2OC)on1 | 10.2% (inactive) |
| COc1ccccc1OCCNC(=O)Cc1ccc(S(=O)(=O)N2CCOCC2)s1 | -3.23% (inactive) |
| CCN(CC(=O)NCc1ccc(F)cc1)CC(=O)Nc1ccc(S(=O)(=O)N2CCCC2)cc1 | -9.6% (inactive) |
| O=C(CSc1nc(O)c(Cc2ccccc2F)c(=O)[nH]1)N1CCCCCC1 | -21.7% (inactive) |
| COc1ccc(-c2csc(NC(=O)C3COc4ccccc4O3)n2)cc1OC (centres undefined) | -6.84% (inactive) |
| COc1ccc2c(c1)c(C(O)CN1CCC(Cc3ccccc3)CC1)c(C)n2C (centres undefined) | 14% (inactive) |
| Cc1c(Nc2ncnc3c2cnn3-c2ccccc2)c(=O)n(-c2ccccc2)n1C | -0.73% (inactive) |
| O=C(CN1CCN(c2ccc(O)cc2)CC1)Nc1ccc2c(c1)OCCO2 | 2.96% (inactive) |
| COc1ccc(S(=O)(=O)N2CCOCC2)cc1NC(=O)c1ccc2c(c1)OCO2 | 10.4% (inactive) |
| CCOc1ccc(S(=O)(=O)N2CCCCC2)cc1NC(=O)CN1C(=O)NC(CC)(c2ccccc2)C1=O (centres undefined) | -28.2% (inactive) |
| Cc1cc(C)c(C(N)=O)c(Nc2ccc3c(c2)OCCO3)n1 | 1.39% (inactive) |
